# According to paper PMC7862700, “An all-to-all approach to the identification of sequence-specific readers for epigenetic DNA modifications on cytosine”:
# Experiments:
# Test in all cases: DAPPL (digital affinity profiling via proximity ligation, sequencing); 10 mM Tris-HCl pH 7.5, 50 mM NaCl, 1 mM DTT, 4% glycerol, room temperature, 30 min; GST-TFs on glutathione beads, 16-mer random dsDNA library, 0.1% formaldehyde crosslink after washing; high values mean tight binding
# [1] = biological target: T1, FEV (Homo sapiens, UniProt Q99581 1-238); conditions: protein: recombinant; tags: N-terminal GST; dsDNA, one strand shown
# T1 sequence: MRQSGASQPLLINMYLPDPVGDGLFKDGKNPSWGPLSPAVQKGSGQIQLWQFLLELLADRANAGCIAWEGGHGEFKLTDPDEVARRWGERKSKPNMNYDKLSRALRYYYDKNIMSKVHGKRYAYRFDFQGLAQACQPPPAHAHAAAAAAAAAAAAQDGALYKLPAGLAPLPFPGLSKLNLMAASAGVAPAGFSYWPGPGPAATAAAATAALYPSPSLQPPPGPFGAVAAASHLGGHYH
# Outline: (§1)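 Binding signal is given per hexamer as its read frequency for a factor divided by its frequency in the tag-only sample. GST-fused human transcription factors were expressed in yeast, captured on glutathione beads, barcoded with DNA and pooled with that sample, then incubated with 200 nmole of a 16-mer random double-stranded DNA library in Tris/NaCl/DTT/glycerol buffer for 30 min at room temperature. The pools were then washed, crosslinked, proximity-ligated, amplified by PCR and sequenced on an Illumina NextSeq500.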
# [2] = biological target: ETV5 (Homo sapiens, UniProt P41161 1-510); conditions: protein: recombinant; tags: N-terminal GST; dsDNA, one strand shown
# Chain of ETV5 (P41161 whole entry): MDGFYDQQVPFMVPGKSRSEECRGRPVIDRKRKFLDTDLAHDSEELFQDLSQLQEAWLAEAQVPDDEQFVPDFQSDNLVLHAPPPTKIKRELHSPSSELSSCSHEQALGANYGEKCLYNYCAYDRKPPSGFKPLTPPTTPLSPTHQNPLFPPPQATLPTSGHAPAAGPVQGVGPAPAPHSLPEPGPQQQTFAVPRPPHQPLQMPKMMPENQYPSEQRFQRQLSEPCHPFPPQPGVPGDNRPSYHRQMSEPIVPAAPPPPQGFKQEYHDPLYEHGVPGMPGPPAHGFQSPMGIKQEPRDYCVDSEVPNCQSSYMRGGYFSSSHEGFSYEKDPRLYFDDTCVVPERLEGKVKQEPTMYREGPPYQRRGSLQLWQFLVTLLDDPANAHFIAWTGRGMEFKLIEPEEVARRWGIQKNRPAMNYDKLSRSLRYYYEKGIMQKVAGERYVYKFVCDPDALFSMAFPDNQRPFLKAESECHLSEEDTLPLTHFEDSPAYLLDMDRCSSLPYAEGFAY
# Outline: as §1
# [3] = biological target: HSF1 (Homo sapiens, UniProt Q00613 1-529); conditions: protein: recombinant; tags: N-terminal GST; chain copies: 3; dsDNA, one strand shown
# Chain of HSF1 (Q00613 whole entry): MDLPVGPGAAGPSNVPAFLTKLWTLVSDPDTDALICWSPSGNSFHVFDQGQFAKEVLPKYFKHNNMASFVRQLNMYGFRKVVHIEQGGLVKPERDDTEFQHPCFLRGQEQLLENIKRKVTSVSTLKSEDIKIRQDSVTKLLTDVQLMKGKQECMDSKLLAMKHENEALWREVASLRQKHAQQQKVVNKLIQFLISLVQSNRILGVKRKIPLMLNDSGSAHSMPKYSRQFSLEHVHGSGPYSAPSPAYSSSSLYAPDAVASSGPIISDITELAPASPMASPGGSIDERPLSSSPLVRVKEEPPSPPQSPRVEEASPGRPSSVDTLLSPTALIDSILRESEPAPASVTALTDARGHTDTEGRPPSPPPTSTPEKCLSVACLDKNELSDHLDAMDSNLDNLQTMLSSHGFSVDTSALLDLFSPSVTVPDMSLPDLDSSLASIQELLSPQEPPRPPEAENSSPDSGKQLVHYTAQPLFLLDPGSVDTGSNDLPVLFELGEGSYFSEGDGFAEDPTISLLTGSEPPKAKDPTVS
# Outline: as §1
# [4] = biological target: T2, SPIC (Homo sapiens, UniProt Q8N5J4 1-248); conditions: protein: recombinant; tags: N-terminal GST; dsDNA, one strand shown
# T2 sequence: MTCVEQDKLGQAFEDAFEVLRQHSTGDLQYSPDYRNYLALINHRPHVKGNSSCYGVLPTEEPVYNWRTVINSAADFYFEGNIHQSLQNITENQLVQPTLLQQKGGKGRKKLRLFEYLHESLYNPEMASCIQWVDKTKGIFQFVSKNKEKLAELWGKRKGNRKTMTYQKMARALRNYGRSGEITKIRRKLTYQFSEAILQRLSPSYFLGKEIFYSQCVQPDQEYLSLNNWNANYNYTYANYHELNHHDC
# Outline: as §1
# [5] = biological target: ELF4 (Homo sapiens, UniProt Q99607 1-663); conditions: protein: recombinant; tags: N-terminal GST; dsDNA, one strand shown
# Chain of ELF4 (Q99607 whole entry): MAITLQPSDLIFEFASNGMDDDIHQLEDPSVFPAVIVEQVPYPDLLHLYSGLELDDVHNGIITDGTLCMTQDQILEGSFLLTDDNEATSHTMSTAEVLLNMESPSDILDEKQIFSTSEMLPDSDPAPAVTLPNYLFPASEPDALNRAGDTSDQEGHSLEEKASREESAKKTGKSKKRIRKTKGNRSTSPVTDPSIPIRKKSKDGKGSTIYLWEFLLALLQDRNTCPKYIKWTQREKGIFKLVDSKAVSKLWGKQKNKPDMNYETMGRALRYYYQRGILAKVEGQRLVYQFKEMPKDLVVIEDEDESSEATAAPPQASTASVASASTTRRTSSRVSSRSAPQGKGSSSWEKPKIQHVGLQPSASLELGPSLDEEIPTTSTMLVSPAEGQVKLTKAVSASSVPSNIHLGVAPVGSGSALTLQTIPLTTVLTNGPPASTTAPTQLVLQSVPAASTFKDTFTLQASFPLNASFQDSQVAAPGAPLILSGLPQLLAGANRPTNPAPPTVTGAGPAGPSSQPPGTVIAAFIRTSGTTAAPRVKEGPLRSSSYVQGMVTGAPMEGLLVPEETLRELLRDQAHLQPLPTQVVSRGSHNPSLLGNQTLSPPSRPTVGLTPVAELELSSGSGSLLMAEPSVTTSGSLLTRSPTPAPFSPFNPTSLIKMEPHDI
# Outline: as §1
# [6] = biological target: T3, ELK4 (Homo sapiens, UniProt P28324-2 1-405); conditions: protein: recombinant; tags: N-terminal GST; dsDNA, one strand shown
# T3 sequence: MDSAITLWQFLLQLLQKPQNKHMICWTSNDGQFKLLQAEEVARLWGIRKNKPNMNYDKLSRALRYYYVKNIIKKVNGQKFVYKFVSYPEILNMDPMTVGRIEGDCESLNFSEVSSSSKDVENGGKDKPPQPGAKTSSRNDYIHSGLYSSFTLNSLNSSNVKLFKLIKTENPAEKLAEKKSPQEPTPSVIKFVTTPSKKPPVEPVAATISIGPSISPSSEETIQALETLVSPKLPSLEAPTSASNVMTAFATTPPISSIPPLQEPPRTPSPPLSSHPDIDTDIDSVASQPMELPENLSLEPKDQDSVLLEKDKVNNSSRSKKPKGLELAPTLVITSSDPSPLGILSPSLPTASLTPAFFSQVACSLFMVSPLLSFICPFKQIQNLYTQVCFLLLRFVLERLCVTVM
# Outline: as §1
# [7] = biological target: T4, ETV2 (Homo sapiens, UniProt O00321 1-342); conditions: protein: recombinant; tags: N-terminal GST; dsDNA, one strand shown
# T4 sequence: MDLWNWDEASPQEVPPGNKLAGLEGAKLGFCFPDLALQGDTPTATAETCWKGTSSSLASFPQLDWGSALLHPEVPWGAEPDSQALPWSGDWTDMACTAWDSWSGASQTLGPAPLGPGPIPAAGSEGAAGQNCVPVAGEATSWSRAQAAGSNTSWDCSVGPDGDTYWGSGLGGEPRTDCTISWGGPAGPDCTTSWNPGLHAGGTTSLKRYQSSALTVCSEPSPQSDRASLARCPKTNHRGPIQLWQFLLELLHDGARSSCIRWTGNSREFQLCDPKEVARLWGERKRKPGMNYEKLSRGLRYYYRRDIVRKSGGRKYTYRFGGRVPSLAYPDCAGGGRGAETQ
# Outline: as §1
# [8] = biological target: T5, ELF3 (Homo sapiens, UniProt P78545 1-371); conditions: protein: recombinant; tags: N-terminal GST; dsDNA, one strand shown
# T5 sequence: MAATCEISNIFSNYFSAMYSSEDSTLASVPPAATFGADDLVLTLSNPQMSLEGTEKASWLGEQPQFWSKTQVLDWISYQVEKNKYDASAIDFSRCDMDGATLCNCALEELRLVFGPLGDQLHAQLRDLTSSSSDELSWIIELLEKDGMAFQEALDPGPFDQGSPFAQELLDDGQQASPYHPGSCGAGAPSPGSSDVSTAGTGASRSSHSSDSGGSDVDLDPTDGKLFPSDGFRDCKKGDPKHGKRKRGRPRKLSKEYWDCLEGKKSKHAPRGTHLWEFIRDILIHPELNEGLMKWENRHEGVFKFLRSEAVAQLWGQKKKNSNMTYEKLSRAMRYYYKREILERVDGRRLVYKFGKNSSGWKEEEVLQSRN
# Outline: as §1
# [9] = biological target: CRX (Homo sapiens, UniProt O43186 1-299); conditions: protein: recombinant; tags: N-terminal GST; dsDNA, one strand shown
# Chain of CRX (O43186 whole entry): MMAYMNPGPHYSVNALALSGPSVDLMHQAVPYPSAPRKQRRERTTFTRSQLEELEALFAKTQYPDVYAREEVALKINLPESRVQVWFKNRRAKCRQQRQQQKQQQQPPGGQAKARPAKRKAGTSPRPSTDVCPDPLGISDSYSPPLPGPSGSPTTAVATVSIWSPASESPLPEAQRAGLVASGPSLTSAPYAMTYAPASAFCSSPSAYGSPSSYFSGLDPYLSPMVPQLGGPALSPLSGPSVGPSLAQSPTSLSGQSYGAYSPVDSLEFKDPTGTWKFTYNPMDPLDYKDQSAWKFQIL
# Outline: as §1
# [10] = biological target: ETV1 (Homo sapiens, UniProt P50549 1-477); conditions: protein: recombinant; tags: N-terminal GST; dsDNA, one strand shown
# Chain of ETV1 (P50549 whole entry): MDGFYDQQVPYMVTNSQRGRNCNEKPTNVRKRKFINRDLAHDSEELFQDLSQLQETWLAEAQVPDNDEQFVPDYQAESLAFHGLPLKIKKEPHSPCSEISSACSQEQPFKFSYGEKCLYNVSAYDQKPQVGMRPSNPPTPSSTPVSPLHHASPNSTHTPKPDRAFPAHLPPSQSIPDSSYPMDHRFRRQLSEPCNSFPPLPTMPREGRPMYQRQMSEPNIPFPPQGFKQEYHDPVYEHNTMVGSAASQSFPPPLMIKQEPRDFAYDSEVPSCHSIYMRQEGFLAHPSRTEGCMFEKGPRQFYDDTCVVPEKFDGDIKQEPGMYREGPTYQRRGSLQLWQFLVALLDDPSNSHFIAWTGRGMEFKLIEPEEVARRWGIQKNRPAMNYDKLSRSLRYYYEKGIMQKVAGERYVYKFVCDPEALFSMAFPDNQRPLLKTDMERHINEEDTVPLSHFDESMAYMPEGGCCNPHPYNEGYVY
# Outline: as §1
# [11] = biological target: T6, ERF (Homo sapiens, UniProt P50548 1-548); conditions: protein: recombinant; tags: N-terminal GST; dsDNA, one strand shown
# T6 sequence: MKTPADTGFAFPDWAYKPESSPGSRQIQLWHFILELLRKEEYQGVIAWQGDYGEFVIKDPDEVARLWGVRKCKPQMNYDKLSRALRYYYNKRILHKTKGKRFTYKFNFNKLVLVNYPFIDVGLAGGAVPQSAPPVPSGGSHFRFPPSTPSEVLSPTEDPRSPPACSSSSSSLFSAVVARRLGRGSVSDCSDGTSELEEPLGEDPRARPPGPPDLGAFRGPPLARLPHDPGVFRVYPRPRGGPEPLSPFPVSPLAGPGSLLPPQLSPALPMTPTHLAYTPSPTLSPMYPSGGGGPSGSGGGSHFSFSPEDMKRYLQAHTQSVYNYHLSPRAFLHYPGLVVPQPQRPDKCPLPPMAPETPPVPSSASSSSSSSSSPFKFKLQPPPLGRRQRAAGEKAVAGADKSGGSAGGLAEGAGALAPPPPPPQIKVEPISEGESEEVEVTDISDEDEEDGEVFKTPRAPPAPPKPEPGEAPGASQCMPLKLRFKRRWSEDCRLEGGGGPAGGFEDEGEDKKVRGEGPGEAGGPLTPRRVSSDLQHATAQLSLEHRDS
# Outline: as §1
# [12] = biological target: T7, ETV3L (Homo sapiens, UniProt Q6ZN32 1-361); conditions: protein: recombinant; tags: N-terminal GST; dsDNA, one strand shown
# T7 sequence: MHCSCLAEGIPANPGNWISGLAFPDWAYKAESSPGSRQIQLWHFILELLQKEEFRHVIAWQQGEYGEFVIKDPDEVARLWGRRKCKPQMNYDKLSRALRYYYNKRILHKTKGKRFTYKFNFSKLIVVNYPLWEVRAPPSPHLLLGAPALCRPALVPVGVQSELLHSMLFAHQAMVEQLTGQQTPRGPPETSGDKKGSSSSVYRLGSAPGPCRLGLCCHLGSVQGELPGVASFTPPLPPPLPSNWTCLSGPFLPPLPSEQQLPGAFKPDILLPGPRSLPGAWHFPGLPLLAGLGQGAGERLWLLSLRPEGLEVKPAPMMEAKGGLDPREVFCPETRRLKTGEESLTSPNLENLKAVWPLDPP
# Outline: as §1
# [13] = biological target: T8, ETS2 (Homo sapiens, UniProt P15036 1-469); conditions: protein: recombinant; tags: N-terminal GST; dsDNA, one strand shown
# T8 sequence: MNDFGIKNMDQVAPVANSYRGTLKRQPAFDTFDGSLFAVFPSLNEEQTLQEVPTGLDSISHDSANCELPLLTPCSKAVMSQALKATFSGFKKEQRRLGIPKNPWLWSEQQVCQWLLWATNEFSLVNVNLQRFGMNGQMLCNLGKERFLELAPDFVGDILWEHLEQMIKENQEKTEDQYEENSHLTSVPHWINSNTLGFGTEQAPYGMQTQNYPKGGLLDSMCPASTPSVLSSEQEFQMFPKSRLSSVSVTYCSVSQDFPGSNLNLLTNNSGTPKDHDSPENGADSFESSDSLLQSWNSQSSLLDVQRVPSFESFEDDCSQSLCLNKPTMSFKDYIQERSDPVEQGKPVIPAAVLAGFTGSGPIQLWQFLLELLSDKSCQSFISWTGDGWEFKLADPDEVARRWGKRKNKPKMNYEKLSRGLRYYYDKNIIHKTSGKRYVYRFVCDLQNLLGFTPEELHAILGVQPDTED
# Outline: as §1
# [14] = biological target: T9, SPDEF (Homo sapiens, UniProt O95238 1-335); conditions: protein: recombinant; tags: N-terminal GST; dsDNA, one strand shown
# T9 sequence: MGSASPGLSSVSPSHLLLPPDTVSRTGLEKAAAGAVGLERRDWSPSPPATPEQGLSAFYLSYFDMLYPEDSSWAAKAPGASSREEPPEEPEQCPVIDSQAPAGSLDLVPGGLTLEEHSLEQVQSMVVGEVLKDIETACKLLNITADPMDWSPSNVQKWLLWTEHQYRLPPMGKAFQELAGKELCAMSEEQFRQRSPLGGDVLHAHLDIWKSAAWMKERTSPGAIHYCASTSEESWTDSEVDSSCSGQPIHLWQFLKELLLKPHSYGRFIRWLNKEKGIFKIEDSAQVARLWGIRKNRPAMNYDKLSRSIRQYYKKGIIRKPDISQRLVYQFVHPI
# Outline: as §1
# [15] = biological target: T10, ETV7 (Homo sapiens, UniProt Q9Y603 1-341); conditions: protein: recombinant; tags: N-terminal GST; dsDNA, one strand shown
# T10 sequence: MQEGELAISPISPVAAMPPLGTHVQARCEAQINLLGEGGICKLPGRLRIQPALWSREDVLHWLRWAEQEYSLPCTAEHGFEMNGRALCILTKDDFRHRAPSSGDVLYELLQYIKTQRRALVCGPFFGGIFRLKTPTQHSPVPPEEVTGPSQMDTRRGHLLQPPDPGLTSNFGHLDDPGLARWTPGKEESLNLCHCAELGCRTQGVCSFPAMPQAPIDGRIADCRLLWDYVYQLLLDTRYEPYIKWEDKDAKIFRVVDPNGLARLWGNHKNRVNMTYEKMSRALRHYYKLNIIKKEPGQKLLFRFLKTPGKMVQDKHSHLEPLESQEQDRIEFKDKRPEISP
# Outline: as §1
# [16] = biological target: T11, ELF5 (Homo sapiens, UniProt Q9UKW6-2 1-255); conditions: protein: recombinant; tags: N-terminal GST; dsDNA, one strand shown
# T11 sequence: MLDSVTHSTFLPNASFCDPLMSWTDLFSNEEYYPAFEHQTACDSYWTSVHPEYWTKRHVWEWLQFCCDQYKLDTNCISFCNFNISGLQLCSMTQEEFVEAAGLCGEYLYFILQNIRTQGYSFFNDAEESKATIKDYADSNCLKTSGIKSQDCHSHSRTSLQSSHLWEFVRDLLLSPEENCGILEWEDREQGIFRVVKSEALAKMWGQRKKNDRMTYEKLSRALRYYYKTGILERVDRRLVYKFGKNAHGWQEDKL
# Outline: as §1
# [17] = biological target: T12, ETV3 (Homo sapiens, UniProt P41162-2 1-143); conditions: protein: recombinant; tags: N-terminal GST; dsDNA, one strand shown
# T12 sequence: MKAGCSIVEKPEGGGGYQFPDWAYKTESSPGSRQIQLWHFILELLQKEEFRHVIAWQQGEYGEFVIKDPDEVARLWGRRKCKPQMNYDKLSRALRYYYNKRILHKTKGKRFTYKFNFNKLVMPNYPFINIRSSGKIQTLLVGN
# Outline: as §1
# [18] = biological target: ETV6 (Homo sapiens, UniProt P41212 1-452); conditions: protein: recombinant; tags: N-terminal GST; dsDNA, one strand shown
# Chain of ETV6 (P41212 whole entry): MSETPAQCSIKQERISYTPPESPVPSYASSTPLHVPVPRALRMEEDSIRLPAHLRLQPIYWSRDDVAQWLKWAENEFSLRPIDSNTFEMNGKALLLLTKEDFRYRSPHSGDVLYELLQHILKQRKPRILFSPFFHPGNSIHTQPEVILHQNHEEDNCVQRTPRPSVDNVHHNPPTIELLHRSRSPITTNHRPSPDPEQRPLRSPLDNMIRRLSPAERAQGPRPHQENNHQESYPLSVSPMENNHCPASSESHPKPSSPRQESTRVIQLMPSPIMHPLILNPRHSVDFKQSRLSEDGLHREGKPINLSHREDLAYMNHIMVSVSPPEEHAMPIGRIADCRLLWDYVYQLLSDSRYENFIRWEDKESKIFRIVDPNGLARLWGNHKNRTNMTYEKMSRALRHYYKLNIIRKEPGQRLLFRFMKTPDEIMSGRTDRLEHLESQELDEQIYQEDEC
# Outline: as §1
sequence,measurement,setting,value
GTATTT,binding signal,[1],"1.6 fold enrichment (6-mer frequency, TF over GST control)"
same,binding signal,[2],"1.59 fold enrichment (6-mer frequency, TF over GST control)"
same,binding signal,[3],"1.5 fold enrichment (6-mer frequency, TF over GST control)"
same,binding signal,[4],"1.66 fold enrichment (6-mer frequency, TF over GST control)"
same,binding signal,[5],"1.59 fold enrichment (6-mer frequency, TF over GST control)"
same,binding signal,[6],"1.52 fold enrichment (6-mer frequency, TF over GST control)"
same,binding signal,[7],"1.69 fold enrichment (6-mer frequency, TF over GST control)"
same,binding signal,[8],"1.39 fold enrichment (6-mer frequency, TF over GST control)"
same,binding signal,[9],"1.73 fold enrichment (6-mer frequency, TF over GST control)"
same,binding signal,[10],"1.64 fold enrichment (6-mer frequency, TF over GST control)"
same,binding signal,[11],"1.47 fold enrichment (6-mer frequency, TF over GST control)"
same,binding signal,[12],"1.62 fold enrichment (6-mer frequency, TF over GST control)"
same,binding signal,[13],"1.7 fold enrichment (6-mer frequency, TF over GST control)"
same,binding signal,[14],"1.64 fold enrichment (6-mer frequency, TF over GST control)"
same,binding signal,[15],"1.73 fold enrichment (6-mer frequency, TF over GST control)"
same,binding signal,[16],"1.62 fold enrichment (6-mer frequency, TF over GST control)"
same,binding signal,[17],"1.53 fold enrichment (6-mer frequency, TF over GST control)"
same,binding signal,[18],"1.79 fold enrichment (6-mer frequency, TF over GST control)"
